Test results taken from paper PMC9911399, “Two distinct binding modes provide the RNA-binding protein RbFox with extraordinary sequence specificity”.
Residue numbers refer to the chain shown, from its start. Whole data set: some 16,000 sequences, median “ka relative to ugcaugu” near 0.0091, cut for the highest 2% near 0.032. For the sample, the highest values were picked, then their nearest neighbours and some sequences at random.

T1: RBFOX1 RRM (Homo sapiens, UniProt Q9NWB1 109-208)
T1 sequence: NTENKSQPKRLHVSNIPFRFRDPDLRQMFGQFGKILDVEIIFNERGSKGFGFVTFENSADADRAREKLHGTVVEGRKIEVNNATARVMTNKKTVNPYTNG

B1: AUUGUUU (DNA:RNA)
RNA: GGGAGACCGGAAUUCAGAUUGUCCAUUGUUUUUAAAUCCCGUCGUAGCCACCA
DNA 1: CAATCTGAATTCCGGTCTCCC
DNA 2: TGGTGGCTACGACGGGATT
B2: GUUCAGC (DNA:RNA)
RNA: B1 RNA with A25G, G28C, U29A, U30G, U31C
DNA 1: CAATCTGAATTCCGGTCTCCC
DNA 2: TGGTGGCTACGACGGGATT
B3: AAUAUGG (DNA:RNA)
RNA: B1 RNA with U26A, G28A, U30G, U31G
DNA 1: CAATCTGAATTCCGGTCTCCC
DNA 2: TGGTGGCTACGACGGGATT
B4: CGCGAUU (DNA:RNA)
RNA: B1 RNA with A25C, U26G, U27C, U29A
DNA 1: CAATCTGAATTCCGGTCTCCC
DNA 2: TGGTGGCTACGACGGGATT
B5: UAUGUGA (DNA:RNA)
RNA: B1 RNA with A25U, U26A, U30G, U31A
DNA 1: CAATCTGAATTCCGGTCTCCC
DNA 2: TGGTGGCTACGACGGGATT
B6: GUAUUGA (DNA:RNA)
RNA: B1 RNA with A25G, U27A, G28U, U30G, U31A
DNA 1: CAATCTGAATTCCGGTCTCCC
DNA 2: TGGTGGCTACGACGGGATT
B7: ACGGAUU (DNA:RNA)
RNA: B1 RNA with U26C, U27G, U29A
DNA 1: CAATCTGAATTCCGGTCTCCC
DNA 2: TGGTGGCTACGACGGGATT
B8: GGGAUUU (DNA:RNA)
RNA: B1 RNA with A25G, U26G, U27G, G28A
DNA 1: CAATCTGAATTCCGGTCTCCC
DNA 2: TGGTGGCTACGACGGGATT
B9: CGGGAUU (DNA:RNA)
RNA: B1 RNA with A25C, U26G, U27G, U29A
DNA 1: CAATCTGAATTCCGGTCTCCC
DNA 2: TGGTGGCTACGACGGGATT
B10: GGAUUUU (DNA:RNA)
RNA: B1 RNA with A25G, U26G, U27A, G28U
DNA 1: CAATCTGAATTCCGGTCTCCC
DNA 2: TGGTGGCTACGACGGGATT
B11: GUUAAAU (DNA:RNA)
RNA: B1 RNA with A25G, G28A, U29A, U30A
DNA 1: CAATCTGAATTCCGGTCTCCC
DNA 2: TGGTGGCTACGACGGGATT
B12: CGGGCGU (DNA:RNA)
RNA: B1 RNA with A25C, U26G, U27G, U29C, U30G
DNA 1: CAATCTGAATTCCGGTCTCCC
DNA 2: TGGTGGCTACGACGGGATT
B13: GGGCGUU (DNA:RNA)
RNA: B1 RNA with A25G, U26G, U27G, G28C, U29G
DNA 1: CAATCTGAATTCCGGTCTCCC
DNA 2: TGGTGGCTACGACGGGATT
B14: GGGAAAU (DNA:RNA)
RNA: B1 RNA with A25G, U26G, U27G, G28A, U29A, U30A
DNA 1: CAATCTGAATTCCGGTCTCCC
DNA 2: TGGTGGCTACGACGGGATT
B15: GGGGCGU (DNA:RNA)
RNA: B1 RNA with A25G, U26G, U27G, U29C, U30G
DNA 1: CAATCTGAATTCCGGTCTCCC
DNA 2: TGGTGGCTACGACGGGATT
B16: GGGGAAU (DNA:RNA)
RNA: B1 RNA with A25G, U26G, U27G, U29A, U30A
DNA 1: CAATCTGAATTCCGGTCTCCC
DNA 2: TGGTGGCTACGACGGGATT
B17: UCCGGCA (DNA:RNA)
RNA: B1 RNA with A25U, U26C, U27C, U29G, U30C, U31A
DNA 1: CAATCTGAATTCCGGTCTCCC
DNA 2: TGGTGGCTACGACGGGATT
B18: ACUUCCC (DNA:RNA)
RNA: B1 RNA with U26C, G28U, U29C, U30C, U31C
DNA 1: CAATCTGAATTCCGGTCTCCC
DNA 2: TGGTGGCTACGACGGGATT
B19: ACGCCGU (DNA:RNA)
RNA: B1 RNA with U26C, U27G, G28C, U29C, U30G
DNA 1: CAATCTGAATTCCGGTCTCCC
DNA 2: TGGTGGCTACGACGGGATT
B20: UGCCAAA (DNA:RNA)
RNA: GGGAGACCGGAAUUCAGAUUGUCCUGCCAAAUUAAAUCCCGUCGUAGCCACCA
DNA 1: CAATCTGAATTCCGGTCTCCC
DNA 2: TGGTGGCTACGACGGGATT

These binders were tested against T1, RBFOX1 RRM (assay: EMSA; HiTS-Eq, 1 nM pool, 10 min; buffer printed only for the single-RNA assays: 10 mM Tris pH 7.5, 150 mM NaCl, 3.4 mM EDTA, 0.001% NP-40, 30 C). Conditions: tags: His6 N-terminal (pET28a); label: 5' 32P.
How it was run: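 Relative association constants, normalised to the cognate motif, were derived by comparing read counts of each RNA species with those of the control reaction. The RNA sequenced was the free fraction, separated by 8% native PAGE after a 10 min equilibration in 50 µL of 1 nM 5′-radiolabelled RNA (7 randomized nucleotides) with increasing concentrations of purified wild-type or mutant RbFox RRM.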

Binder | binding signal
B1 | 0.0146 KA relative to UGCAUGU
B2 | 0.0147 KA relative to UGCAUGU
B3 | 0.00711 KA relative to UGCAUGU
B4 | 0.0158 KA relative to UGCAUGU
B5 | 0.0133 KA relative to UGCAUGU
B6 | 0.0118 KA relative to UGCAUGU
B7 | 0.00809 KA relative to UGCAUGU
B8 | 0.0372 KA relative to UGCAUGU
B9 | 0.03 KA relative to UGCAUGU
B10 | 0.0184 KA relative to UGCAUGU
B11 | 0.00766 KA relative to UGCAUGU
B12 | 0.029 KA relative to UGCAUGU
B13 | 0.0253 KA relative to UGCAUGU
B14 | 0.0288 KA relative to UGCAUGU
B15 | 0.0374 KA relative to UGCAUGU
B16 | 0.0354 KA relative to UGCAUGU
B17 | 0.0141 KA relative to UGCAUGU
B18 | 0.00296 KA relative to UGCAUGU
B19 | 0.00555 KA relative to UGCAUGU
B20 | 0.0103 KA relative to UGCAUGU
